# Compound activity as filed in PubChem BioAssay.
# ELG1 genotox: induces genotoxicity in HEK293T cells with luciferase-tagged ELG1; 330,000 tested, 1.3% active; AID 504466; Potency, µM (highest dose often 46 µM), without a hit: at the highest dose activity change, positive = activation, most hits filed as activators; HEK293T ELG1-luciferase reporter, luminescence, 16 h; note: % of control where 0% means no effect; nearly all actives have a fitted effect of over 60% in size
#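 Reporter readout depends on ELG1 protein level, which increases with genetic stress. After 16 hr compound exposure at 37 °C, luciferase activity was quantified using ONE-Glo.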
# NPC1 prom act: activators of NPC1 promoter; Huh7 NPC1 promoter luciferase reporter, 24 h; Potency, µM (titrated, usually from 9.22 µM), inactives show top-dose activation, actives largely listed as activators; 320,000 tested, 2.4% active; note: % of control where 0% means no effect; nearly all actives have a fitted effect of over 60% in size
#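 Compounds in DMSO were transferred onto Huh7 NPC1-luciferase reporter cells pre-incubated 2 h; after 24 h at 37 °C, Amplite reagent was dispensed and luminescence recorded 10 min later.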
# Rab9 prom act: Rab9 promoter activation; Huh7 Rab9 promoter-luciferase reporter, luminescence, 24 h; Potency, µM (titrated, usually from 9.22 µM), for inactives: at the highest dose activation, negative = inhibition, hits mostly activators; 320,000 tested, 2.8% active; AID 485297; note: % of control where 0% means no effect; nearly all actives have a fitted effect of over 60% in size
#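 Luciferase signal after 10 min detection reagent at ambient indicates Rab9 promoter upregulation; stably transfected Huh7 cells were treated 24 h with compound in DMSO at 37 °C, 5% CO2.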
# SMN2 splice up: increases expression of the SMN2 splice variant | HEK293 SMN2-luciferase splicing reporter, luminescence, 30-36 h | Potency, µM (titrated, usually from 46.1 µM), for the others: at the top dose activity change, positive = activation, usual class: activators | 210,000 tested, 2.8% active | AID 1458; note: % of control where 0% means no effect; nearly all actives have a fitted effect of over 55% in size
#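 HEK293 cells carry an SMN2 […]–luciferase reporter in which exon 7 inclusion puts luciferase in frame. Cells were plated 10-12 h before compound addition, then incubated 30-36 h at 37C. ONE-Glo luminescence was read; sodium butyrate at 4.5 mM final served as control.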
# FLuc modulator: firefly luciferase modulation, counter-screen for miR-21 project. AID 588342. P08659. purified FLuc, Km substrates, luminescence inhibition. Potency, µM (doses to about 57.5 µM), for inactives: at the highest dose activity change, negative = inhibition, actives largely listed as inhibitors. 360,000 tested, 6.9% active;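 note: plate controls were vehicle for no effect and reference inhibitor for full effect; nearly all actives have a fitted effect of over 55% in size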
# Target sequence (P08659 whole entry, looked up): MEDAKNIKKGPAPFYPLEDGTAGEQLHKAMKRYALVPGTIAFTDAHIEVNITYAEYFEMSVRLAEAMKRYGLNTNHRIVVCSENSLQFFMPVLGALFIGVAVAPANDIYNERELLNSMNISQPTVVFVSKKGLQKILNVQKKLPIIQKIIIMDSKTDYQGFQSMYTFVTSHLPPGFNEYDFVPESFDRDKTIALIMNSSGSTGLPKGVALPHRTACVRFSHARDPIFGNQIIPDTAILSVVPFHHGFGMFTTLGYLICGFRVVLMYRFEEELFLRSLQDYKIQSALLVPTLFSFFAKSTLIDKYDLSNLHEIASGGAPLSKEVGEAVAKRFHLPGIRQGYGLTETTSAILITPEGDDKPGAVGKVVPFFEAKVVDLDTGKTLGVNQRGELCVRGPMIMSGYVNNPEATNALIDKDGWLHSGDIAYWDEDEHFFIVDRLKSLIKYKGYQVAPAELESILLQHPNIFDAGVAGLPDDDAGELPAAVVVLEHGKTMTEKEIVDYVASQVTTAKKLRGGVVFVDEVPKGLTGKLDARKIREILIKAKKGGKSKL
#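 Purified P. pyralis luciferase (10nM final) with 10uM D-luciferin and 10uM ATP (Km levels) in 50mM Tris acetate pH 7.5, 10mM Mg acetate, 0.01% Tween-20, 0.05% BSA; qHTS 6-point titration, ~60 µM downward; luminescence read.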
# ELG1 DNA repair: blocks ELG1-dependent DNA repair in HEK293T cells; HEK293T ELG1-luciferase reporter, luminescence, 16 h; DNA damage induced by 5-fluorouridine; Potency, µM (titrated, usually from 46.1 µM), for inactives: top-dose activity change, negative = inhibition, usual class: inhibitors; 330,000 tested, 2.3% active; AID 504467; note: % is set by controls: 0 for no effect and ±100 for the full control effect; nearly all actives have a fitted effect of over 55% in size
#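 In this reporter screen, reduction of luminescence relative to DMSO vehicle indicated activity. Compounds and 5-fluorouridine were added together to 2,000 cells per well, incubated for 16 hr at 37 °C, then developed with ONE-Glo.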
# Numbers without * were called inactive; ? = inconclusive; · = not tested or not shown; [ ] = another dose, or the depositor's remark. Rows were chosen to be rich in hits. Some 9.2% of all compounds tested hit in one or more screens of this group. Calls come from the whole dose curve; as a rule, active = well fitted curve in the direction sought with a large enough effect; inconclusive = small, poorly fitted or top-dose-only effect, or another doubt; inactive = no such curve, though single readings can be large; an effect the other way counts as inactive or inconclusive. Potency is the fitted concentration of half-maximal effect.
SMILES,ELG1 genotox,NPC1 prom act,Rab9 prom act,SMN2 splice up,FLuc modulator,ELG1 DNA repair
O=C(NCCc1ccccc1)Nc1cccc(Cl)c1,8.3%,?,?,20.8%,16.9µM*,?
CCCCC(=O)NC(c1ccccc1)c1ccc2cccnc2c1O (stereo unspecified),5.8%,-43.9%,-47.9%,·,-0.7%,?
CCCC(=O)Nc1ccc(C(=O)COC(=O)C2CC2)cc1,15.3%,·,·,·,·,?
COc1ccc(-c2cccc(NS(=O)(=O)c3cc(C)ccc3OC)c2)nn1,·,·,·,·,-9.8%,·
CCn1c(C)nc2cc(S(=O)(=O)C(F)(F)C(F)C(F)(F)F)ccc21 (stereo unspecified),2.8%,10.1%,-1.9%,-25.1%,-8.3%,7.31µM*
Cc1cccc(-c2ocnc2C(=O)Nc2ccccc2NC(=O)c2ccccn2)c1,-16.2%,-0.6%,0.0%,·,13.5µM*,-5.1%
CC(=O)CCC(=O)N1CCCC(CNC(=O)c2ccc(-c3ccccc3)cc2)C1 (stereo unspecified),4.5%,16.8%,25.2%,·,10.7µM*,14.0%
COc1cc(/C=C/c2cc(C(=O)O)c3ccccc3n2)cc(OC)c1O,-0.1%,-0.2%,-8.6%,7.0%,9.53µM*,10.2%
O=C(Nc1cccc(S(=O)(=O)N2CCCC2)c1)c1cccc(OC(F)F)c1,-5.9%,-1.1%,-1.3%,·,-10.2%,?
Cc1cc(O)c(/C=N/Nc2ccc(Cl)cc2)c(=O)o1,9.6%,19.9%,14.8%,-21.1%,2.69µM*,21.3%
COc1ccc(C(=O)N/N=C/C(Br)=C/c2ccccc2)cc1,-2.2%,8.8%,19.4%,11.3%,3.01µM*,3.4%
O=C(Nc1ccc2c(c1)OCO2)OCc1ccccc1,?,1.58µM*,1.26µM*,20µM*,6.01µM*,?
CCOC(=O)Cc1ccc(NC(=O)N2CCSc3ccccc32)cc1,·,·,·,·,-15.3%,·
CCOc1ccc(-c2cc(C(=O)NCCc3ccc(C)cc3)c3ccccc3n2)cc1,·,·,·,·,1.35µM*,·
CC1CN(C(=O)c2cccc(COc3ccc(Br)cc3)c2)CC(C)O1 (stereo unspecified),?,1.58µM*,3.55µM*,3.98µM*,4.78µM*,?
COc1ccc(OCCn2c(C(C)Oc3ccccc3)nc3ccccc32)cc1 (stereo unspecified),·,·,·,-23.1%,-4.2%,·
CN(Cc1ccccc1)S(=O)(=O)c1ccc2[nH]cc(C(=O)NCC3CCCO3)c(=O)c2c1 (stereo unspecified),?,3.16µM*,2.82µM*,12.0%,10.7µM*,?
COc1cccc(CNC(=O)C2(c3cccs3)CCOCC2)c1,·,·,·,·,7.2%,·
COC(=O)c1ccc(-c2nc(CN3CCN(Cc4cccc(C)c4)CC3)c(C)o2)cc1,-6.0%,1.9%,15.2%,·,-18.9%,15.1%
Cc1ccc(NS(=O)(=O)c2ccc(-c3cnc(C4CC4)o3)cc2)cc1N(C)C,·,·,·,·,-2.4%,·
O=C1C(=O)N(C2CCN(C(=O)c3ccccc3Cl)CC2)CCN1Cc1ccc(F)cc1,·,·,·,·,1.1%,·
C=CCn1c(SC(C)C(=O)c2c(N)n(C)c(=O)n(C)c2=O)nnc1-c1ccoc1C (stereo unspecified),0.7%,-2.2%,-4.7%,·,·,-1.3%
O=C(C1=C[C@@H](c2ccc(Br)cc2)C[C@@H](OCc2ccc(CO)cc2)O1)N1CCN(Cc2ccccc2)CC1,-14.7%,1.9%,-1.7%,·,-1.8%,23.1µM*
Cn1nnc(-c2ccc(OCc3ccccc3F)cc2)n1,9.2µM*,0.631µM*,1µM*,8.91µM*,1.9µM*,?
Cc1ccc(-c2nnn(CC(=O)N(c3ccccc3)C(C(=O)NC3CCCC3)c3ccncc3)n2)o1 (stereo unspecified),20.8%,-2.7%,-0.7%,·,4.2%,27.7%
SMILES,ELG1 genotox,NPC1 prom act,Rab9 prom act,SMN2 splice up,FLuc modulator,ELG1 DNA repair
Cc1cccc(N2C(=O)C3C4CC(=O)C(c5ccccc54)C3C2=O)c1C (stereo unspecified),2.0%,-7.2%,-12.3%,-4.8%,-15.2%,0.4%
CCOC(=O)N1CCN(C(=O)C2CCCN(c3nc4ccc(OCC)cc4s3)C2)CC1 (stereo unspecified),-0.8%,10.8%,4.9%,21.4%,12µM*,-14.0%
COC(=O)c1ccc(NC(=O)Nc2ccccc2C)cc1,5.2%,?,?,-21.1%,4.78µM*,-14.5%
Clc1ccc(CSc2nc3ncccc3[nH]2)cc1,·,·,·,12.6µM*,6.01µM*,·
S=C(Nc1ccc2nsnc2c1)NC1CCCCC1,-1.7%,19.5%,19.5%,?,21.3µM*,?
COC(=O)c1sccc1NC(=O)c1cccs1,1.9%,-3.9%,1.1%,·,6.4%,-1.7%
CC(=O)c1cnc(Nc2cccc(Cl)c2Cl)s1,?,23.2%,?,12.6µM*,?,?
CCOC(=O)c1ccc2ncc(C(=O)OCC)c(NCCc3ccc(OC)c(OC)c3)c2c1,·,·,·,-5.2%,2.8%,·
CCc1ccc(-n2nc3ccc(NC(=O)c4cc(Cl)c(OC)c(Cl)c4)cc3n2)cc1,·,·,·,4.6%,53.7%,·
CNc1ncc(C(=O)c2ccccc2)s1,?,?,?,17.1%,?,?
Oc1c(C=NCc2ccccc2)sc2ccccc12,?,?,2.82µM*,2.5%,10.7µM*,?
Cc1ccc(S(=O)(=O)NCC(=O)NCC2CCCCC2)cc1C,-2.3%,4.8%,0.0%,·,3.6%,-5.8%
O=C(O)c1ccc(NC(=O)c2ccc(COc3ccccc3)o2)cc1,4.1%,2.6%,17.1%,·,19µM*,18.1%
Cc1cc(S(=O)(=O)N(Cc2ccc(F)cc2)CC2CCCO2)ccc1-n1cnnn1 (stereo unspecified),-3.8%,-2.2%,-3.2%,-31.7%,-15.2%,-3.6%
CC1CN(S(=O)(=O)c2ccc(C(=O)OCc3ccc(C#N)cc3)cc2)CC(C)O1 (stereo unspecified),3.8%,-2.8%,0.1%,·,5.7%,-13.0%
COc1ccc(-c2nc3sc(CCNC(=O)c4ccccc4C)c(C)n3n2)cc1,·,·,·,·,16.9µM*,·
COc1cccc(C2/C(=C(\O)c3ccc4c(c3)OCCO4)C(=O)C(=O)N2CCCN2CCOCC2)c1OC (stereo unspecified),0.0%,-5.3%,-1.0%,·,-2.4%,9.3%
N#C/C(=N\O)c1nc(-c2ccccc2)cs1,0.0%,1.3%,1.4%,-8.7%,-10.5%,-4.0%
Cc1ccc(N=Nc2ccc(C)cc2NC(=O)Nc2ccccc2F)cc1,17.2%,14.1%,1.3%,·,?,22.0%
Cc1ccccc1-c1ncnn1-c1sc2c(c1C#N)CCCCC2,·,·,·,-9.3%,0.338µM*,·
